Source: PubChem BioAssay (National Center for Advancing Translational Sciences (NCATS))
This is a sample that favours compounds with a hit; in the whole collection about 0.27% have one here.
TRPML1 ag: qHTS for Agonists of the Human Mucolipin Transient Receptor Potential 1 (TRPML1); AID 624414, 2012; 0.12% of 410,000 active; activation, % (test concentration not listed); TRPML1-expressing cells, Ca2+ dye fluorescence, FDSS; Mucolipin-1 (Homo sapiens), Q9GZU1; in the data active means activation above about 50%; inconclusive means mostly about 30% to 49%; further: 0% is about no effect
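Tetracycline-induced TRPML1-DL cells are seeded and incubated overnight before loading with a no-wash Ca2+ dye and quencher. Agonist activity is taken from the 110 s fluorescence read following compound pin-transfer on an FDSS, before EC80 54-4 challenge.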
TRPV1 PAM: HTS Assay for Compounds that Act as Potentiators of the Vanilloid Receptor 1. Transient receptor potential cation channel subfamily V member 1 (Homo sapiens), Q8NER1. TRPV1-expressing cells, Fluo-8 calcium influx, capsaicin EC20 potentiation. potentiation, % at 8.33 µM. 0.02% of 320,000 active. AID 540277, 2011; in the data active means potentiation above about 80%; inconclusive means between about 30% and that limit; further: 0% is about no effect
Target sequence (Q8NER1 whole entry, looked up): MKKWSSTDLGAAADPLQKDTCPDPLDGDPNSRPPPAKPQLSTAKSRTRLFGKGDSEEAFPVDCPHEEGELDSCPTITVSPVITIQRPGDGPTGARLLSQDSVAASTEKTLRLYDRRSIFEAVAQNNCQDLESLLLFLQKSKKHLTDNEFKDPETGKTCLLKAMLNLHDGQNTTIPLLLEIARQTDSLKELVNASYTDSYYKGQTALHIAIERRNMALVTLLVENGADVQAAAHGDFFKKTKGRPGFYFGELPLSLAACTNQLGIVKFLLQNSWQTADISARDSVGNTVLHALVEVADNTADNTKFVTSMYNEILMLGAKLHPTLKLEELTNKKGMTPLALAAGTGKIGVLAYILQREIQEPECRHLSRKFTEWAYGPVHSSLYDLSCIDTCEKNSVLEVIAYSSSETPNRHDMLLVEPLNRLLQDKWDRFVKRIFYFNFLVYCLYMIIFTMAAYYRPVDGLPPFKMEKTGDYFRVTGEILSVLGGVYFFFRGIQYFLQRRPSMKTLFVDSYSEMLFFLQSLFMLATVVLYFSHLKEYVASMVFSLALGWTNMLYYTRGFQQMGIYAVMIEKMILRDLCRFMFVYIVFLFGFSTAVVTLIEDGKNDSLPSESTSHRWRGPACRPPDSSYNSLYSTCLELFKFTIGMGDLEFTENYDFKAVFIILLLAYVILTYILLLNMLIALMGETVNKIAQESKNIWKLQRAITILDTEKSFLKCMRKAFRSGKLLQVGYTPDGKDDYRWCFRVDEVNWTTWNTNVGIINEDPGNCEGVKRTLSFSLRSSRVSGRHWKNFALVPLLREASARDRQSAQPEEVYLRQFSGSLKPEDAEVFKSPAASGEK
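Fluo-8 calcium influx in TRPV1-expressing cells, kinetic read (ex 480/em 520 nm). Compound added and read 3 min for agonist activity, followed by capsaicin at EC20 final and 2 min further read for enhancement.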
TRPV1 ag: HTS Assay for Compounds that Act as Agonists of the Vanilloid Receptor 1; Transient receptor potential cation channel subfamily V member 1 (Homo sapiens), Q8NER1; TRPV1-expressing cells, Fluo-8 calcium influx, agonist mode; activation, % at 8.33 µM; 0.19% of 320,000 active; in the data active means activation above about 80%; inconclusive means between about 30% and that limit; further: 0% is about no effect
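Cells expressing TRPV1 were dye-loaded with Fluo-8 and read kinetically: 10 s baseline, 3 min after compound (agonist portion), then 2 min after EC20 capsaicin (allosteric enhancer portion). Calcium-bound dye fluorescence at 480/520 nm.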
TRPML1 blocker: qHTS for Inhibitors of the Human Mucolipin Transient Receptor Potential 1 (TRPML1); TRPML1-inducible cells, Ca2+ dye fluorescence, FDSS; active compounds read low; inhibition of EC80 agonist-evoked calcium signal; activity change, negative = inhibition, % (test concentration not listed); 0.02% of 390,000 active; in the data active means activity change below about -50%; inconclusive means between about -30% and that limit;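 further: stimulus is agonist 54-4 at its EC80 concentration; on the % scale 0 is the no-effect control and ±100 the full control effect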
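Calcium fluorescence in TRPML1-DL cells induced overnight with Tet: a 110 s read after compound pin addition, then a 110 s antagonist read after challenge with 54-4 at 4 uM final (EC80).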
An asterisk follows results filed as active; ? = inconclusive; . = not tested or not shown.

SMILES	TRPML1 ag	TRPV1 PAM	TRPV1 ag	TRPML1 blocker
CN(C)c1ccc(/C=C/c2ccnc3c(Cl)ccc(Cl)c23)cc1	63.8*	.	.	.
COc1ccc([C@@H]2C[C@@H](c3ccccc3)Oc3cc(C)cc(C)c32)cc1	-0.4	-5.5	2.0	-1.3
Cc1ccc(-n2nc(C)c3c(C)c(CCC(=O)NCc4ccco4)c(C)nc32)cc1	1.3	-13.3	81.7*	16.2
Cc1ccc(NC(=O)Cn2c(=O)nc(-c3ccccc3)c3ccccc32)cc1F	1.4	.	.	29.8
CC(C)CCC1(CCNC(=O)c2cccs2)CCOC(C)(C)C1 (centres undefined)	0.5	15.4	82.6*	-9.4
Cc1ccc2c(c1)C/C(=C/c1ccc(N(C)C)cc1)C2=O	55.2*	.	.	.
Cc1ccc(NC(=S)NC(=O)c2ccc(-c3ccc(Cl)cc3)o2)c(O)c1	-0.5	-2.3	0.2	-5.4
Fc1ccc(-n2cc(-c3ccccc3)c3c(NCCc4ccccc4)ncnc32)cc1	0.9	.	.	64.9
CCCCCCN1C=CC(=C/C=C(\C#N)C(=O)OCC)C=C1	59.5*	-20.9	?	-12.1
COc1cccc(NS(=O)(=O)c2ccc(Br)s2)c1	2.0	3.4	89.2*	19.2
Cc1ccc(NC(=O)c2oc3ccccc3c2NC(=O)c2ccccc2C)cc1	-0.7	.	.	-21.2
Cc1ccc2nc(/C(C#N)=C/c3ccc(-c4ccccc4C(=O)O)o3)[nH]c2c1	?	-1.1	20.5	-15.5
CCN(CC)c1ccc(C(=O)Nc2ccccc2)cc1[N+](=O)[O-]	2.3	-12.9	81.9*	2.0
Cc1ccc(N2CCN(C(=O)c3cnn(-c4ccc(F)cc4F)c3C3CCN(C(=O)OC(C)(C)C)CC3)CC2)c(C)c1	57.8*	.	.	-9.9
CCOC(=O)Nc1ccc([N+](=O)[O-])cc1C	-0.5	3.9	2.7	8.7
COc1ccc(CCNc2ncnc3c2c(-c2ccccc2)cn3-c2ccc(Cl)cc2)cc1OC	76.8*	.	.	-18.1
COc1cc(C(=O)N2CCCCC2c2cc(C(=O)NC(C)C)no2)cc(OC)c1C (centres undefined)	-0.5	.	.	.
O=C1S/C(=C\c2ccc(N3CCOCC3)o2)C(=O)N1c1ccccc1	56.7*	8.7	?	-4.5
COc1ccc(NC(=O)CC2(CC(=O)O)CCCC2)cn1	0.2	13.4	-1.9	-7.5
CCN(CC(=O)NCc1ccc(F)cc1)Cc1cc(=O)n2ccsc2n1	0.2	13.2	-4.1	6.2
O=C(CSCc1ccccc1F)NCc1ccc(F)cc1	0.3	-16.8	?	-0.2
CC(C)c1ccc(/C=N\NC(=O)c2ccc(Cn3cccn3)o2)cc1	1.8	8.2	82.3*	-11.7
CC[n+]1ccc(/C=C/c2c[nH]c3ccccc23)cc1	5.9	8.3	5.0	-29.1
CC1CCC(=NNS(=O)(=O)c2ccc([N+](=O)[O-])cc2)CC1 (centres undefined)	0.4	.	.	9.7
CC(C)(C)c1ccc(CN(Cc2ccccc2)C(c2ccccn2)c2nnnn2C(C)(C)C)cc1 (centres undefined)	55.8*	-12.2	25.4	2.7
SMILES	TRPML1 ag	TRPV1 PAM	TRPV1 ag	TRPML1 blocker
O=[N+]([O-])c1ccc(S(=O)(=O)Nc2nc3ccccc3nc2Nc2ccccc2)cc1	51.7*	3.7	0.5	-0.3
COc1ccc(Nc2nc3ccccc3nc2NS(=O)(=O)c2ccc(C)cc2)c(OC)c1	2.8	.	.	-20.2
Cc1ccc(S(=O)(=O)Oc2ccccc2-c2ccccc2)cc1	99.6*	.	.	-23.7
Cc1c(C(=O)Nc2ccncc2)sc2nc(-c3ccccc3)cn12	0.1	-23.0	90.4*	0.9
CC(=O)c1c(C)oc2c1cc(NS(=O)(=O)c1ccc(C(C)(C)C)cc1)c1ccccc12	28.0	.	.	-25.3
Cc1cc2nc(-c3ccc(SCC(=O)N4CCOCC4)nc3)[nH]c2cc1C	-0.2	.	.	-5.7
CCCCc1ccc(NC(=S)Nc2cccnc2)cc1	1.0	-9.9	29.9	-22.2
CC(C)(C)c1ccc(/C=C/C(=O)Nc2ccncc2)cc1	1.5	-3.6	96.2*	12.6
O=C(CSCc1ccc(F)cc1)NCc1ccc(F)cc1	-0.2	0.6	?	-11.2
CC(C)c1ccc(NC2CCCN(C(=O)c3ccco3)C2)cc1 (centres undefined)	1.4	-17.6	97.5*	-2.5
CN(c1ccccc1)S(=O)(=O)c1cccc(NC(=O)Cn2cnc3ccccc3c2=O)c1	1.6	81.8*	-8.0	9.1
Cc1ccc(CNC(=O)CCc2c(C)nc3c(c(C)nn3-c3ccc(C)cc3)c2C)cc1	-0.5	2.1	?	0.5
FC(F)(F)c1nc(N2CCCC2)ncc1-c1nnnn1-c1ccccc1	52.0*	-7.6	-0.9	-9.8
CC1CCN(CC(=O)Nc2cccc([N+](=O)[O-])c2)CC1	-0.1	-9.8	1.2	3.9
CN(C)CCCOC(=O)Cc1ccc(Cl)cc1	-0.5	13.9	-1.4	-10.2
Cc1ccnc(NC(=O)CCC(=O)N(CC(=O)NCCc2ccccc2)c2ccc(F)cc2)c1	0.5	1.0	0.9	11.4
O=[N+]([O-])c1ccc(Nc2ccc(Cl)cc2)nc1	1.5	-2.3	3.3	60.1
CCCn1c(N2CCN(C(=O)Nc3ccc(Cl)cc3)CC2)nc2ccccc21	-1.2	3.3	80.9*	-9.6
N#Cc1cccc(NC(=O)CSc2ccc3c4c(cccc24)C(=O)c2ccccc2-3)c1	80.3*	-7.7	5.4	-14.9
Cc1c(C(=O)NCCc2ccccc2)cccc1-n1cnc2cccnc21	1.2	.	.	-8.1
CSCCC(NC(=O)/C(=C/c1ccc2c(c1)OCO2)NC(=O)c1cccc([N+](=O)[O-])c1)C(=O)O (centres undefined)	0.0	3.2	2.6	4.6
CC(C)n1c(N2CCN(C(=O)Nc3ccc(Cl)cc3)CC2)nc2ccccc21	-0.3	-15.2	82.2*	9.0
O=C(c1ccnc(Cl)c1)N1CCCC(Nc2ccc(F)cc2)C1 (centres undefined)	0.2	-5.8	9.8	-13.1
CC(C)CC(=O)OC1C(N2CCOCC2)c2c(ccc(/C=C/C(=O)N3CCOCC3)c2O)OC1(C)C (centres undefined)	0.3	-1.8	81.0*	-9.7
CCOc1cc(/C=C\c2[nH]c(=O)[nH]c(=O)c2[N+](=O)[O-])ccc1OC(C)CC (centres undefined)	-0.6	13.1	-4.5	-71.0*
COc1ccc(OC)c(C2C(C(=O)N(C)C)=C(C)Nc3nc4ccccc4n32)c1 (centres undefined)	-0.5	-0.9	-4.4	45.8
COc1ccc(C(=O)Nc2ccc3ncccc3c2)cc1	0.5	-17.6	90.7*	-3.3
